# Screening data as filed in PubChem BioAssay.
# A selection: hits, their analogues and other compounds. The true share with any hit is near 14%.
# Pf growth 48h: P. falciparum growth inhibition at 48 hours (one generation) | P. falciparum luciferase growth in erythrocytes, 48 h | Potency, µM (titrated, usually from 28.7 µM), without a hit: at the top dose activity change, negative = inhibition, most hits filed as inhibitors | 310,000 compounds, 5.9% hits | AID 504832; further: potency means the concentration at half of the fitted maximal effect
#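 Luciferase-expressing parasites in RBCs, 2% Hct / 0.1% parasitemia final; RPMI 1640 + 0.5% Albumax; 37 C, 5% CO2, one generation; luminescence read-out, lower signal = inhibition.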
# HCMV inh: human cytomegalovirus inhibition; HFF cells, HCMV-luciferase reporter, 72 h; active compounds read low; activity change, negative = inhibition, % at 57.5 µM; 410,000 compounds, 4.5% hits; in the data active means activity change below about -60%; inconclusive means no clear call, values can overlap the other calls; inactive means above about -39%
#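 Screen run at 2 compound doses on HFFs infected with reporter HCMV, MOI 1 PFU/cell. Luciferase activity from cell lysates at 72 h post infection gave inhibition relative to buffer-only and Salinomycin wells.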
# HCV inh: blocks hepatitis C virus; Huh7.5.1 HCVcc-Cre infection, luciferase reporter, 44 h; Potency, µM (titrated, usually from 41.8 µM), inactives show at the highest dose activity change, negative = inhibition, most hits filed as inhibitors; 340,000 compounds, 3.4% hits; AID 651820; further: potency means the concentration at half of the fitted maximal effect
#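 Cells seeded at 1,000/well and cultured 4 h, then compounds added followed by HCVcc-Cre virus (~0.5 moi). After 44 h further culture, luciferase substrate was added, plates held 15 min at room temperature, and luminescence read for 15 sec.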
# Lassa entry inh: inhibitors of Lassa virus binding or cell entry | Lassa virus pseudotype entry inhibition, cell reporter | AID 540256 | Potency, µM (highest dose often 37.9 µM), for the others: at the highest dose activity change, negative = inhibition, usual class: inhibitors | 300,000 compounds, 1.2% hits; calls by dose curve; tested in HEK293 cells; further: potency means the concentration at half of the fitted maximal effect; nearly all actives have a fitted effect of over 50% in size
# Marburg entry inh: Marburg virus entry inhibition | Marburg virus pseudotyped entry inhibition, cell reporter | Potency, µM (top dose mostly 37.8 µM), for inactives: at the top dose activity change, negative = inhibition, usual class: inhibitors | 300,000 compounds, 1.8% hits | AID 540276; calls by dose curve; tested in HEK293 cells; further: potency means the concentration at half of the fitted maximal effect
# Pf growth 96h: inhibits malaria parasite growth, 96 h | Potency, µM (series often up to 28.7 µM), without a hit: at the top dose activity change, negative = inhibition, hits mostly inhibitors | 320,000 compounds, 6.9% hits | AID 504834 | P. falciparum luciferase reporter growth, 96 h; further: potency means the concentration at half of the fitted maximal effect
#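 Infected RBCs, 2% Hct / 0.05% parasitemia final; luciferase-reporter P. falciparum; cpd 96 h, 37 C, 5% CO2; luciferase detection reagent; luminescence.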
# * = called active by the depositor; i = inactive; ? = inconclusive; . = no result shown; [ ] = dose if it differs, or a comment. Unless noted, the call rests on the fitted dose curve; in most records, active means well fitted inhibition curve with a large enough effect; inconclusive means small, poorly fitted or top-dose-only effect, or another doubt; inactive means no such curve, though single readings can be large or run the other way. On the % scale 0 is the no-effect control and ±100 the full control effect.
SMILES,Pf growth 48h,HCMV inh,HCV inh,Lassa entry inh,Marburg entry inh,Pf growth 96h
CCc1ccc(S(=O)(=O)Nc2ccc(O)c3ccccc23)cc1,9.3µM*,?,-16%,.,.,8%
O=C(NCc1ccncc1)c1csc([C@@H]2O[C@H](CO)[C@@H](O)[C@H]2O)n1,.,15,.,.,.,.
CCC(=O)O[C@]1(C(=O)CCl)[C@@H](C)CC2C3C[C@H](F)C4=CC(=O)C=CC4(C)[C@@]3(F)C(O)CC21C (stereo partly drawn),1.9µM*,.,.,.,.,-13%
O=C(Nc1ccc(S(=O)(=O)N2CCOCC2)cc1)C1CC1,32%,-15,3%,-10%[46.1 µM],3%[46.1 µM],4.7µM*
C=CCNC(=O)c1onc(CSc2ccc(F)cc2)c1C(=O)NCC=C,?,-14,-5%,.,.,-60%
COCc1c(C(=O)NCC2COc3ccccc3O2)oc2ccccc12 (stereo not drawn),12µM*,0,6%,.,.,?
COc1ccc2occ(C(=O)c3ccccc3)c2c1,118%,-33,-17%,?,9%,5%
CCN(c1ccccc1)S(=O)(=O)c1ccc(OC)c(NC(=O)Cc2ccc(F)cc2)c1,?,-14,?,.,.,10µM*
CCCN1CCN(C(=O)CCn2c(=O)c3cccn3c3cccnc32)CC1,4%,0,0%,.,.,6%
Cc1ccc(NC(=O)c2ccc(N3CCCC3=O)cc2)cc1S(=O)(=O)N1CCCCC1,?,-29,?,.,.,0.37µM*
O=C(CC(c1ccccc1)C1CCCCC1=O)c1ccccc1 (stereo not drawn),.,17,0%,-2%,-15%,.
CN(Cc1cccs1)[C@H]1CC[C@@]23CCCN2C(=O)CCC[C@H]3[C@H]1Cc1ccccc1,.,-35,.,.,.,.
CCOC(=O)c1cnc2c(c(C)nn2C)c1Oc1ccc(Cl)cc1,?,-11,-30%,-10%,?,1.5µM*
C[C@@H]1COC(=O)[C@H](CC(=O)OC(C)(C)C)C/C=C\C[C@@H](CC(=O)NCCO)C(=O)N1,.,-3,18%,.,.,.
COCCCNC(=O)CCn1c(=O)c2ccccc2n(CC(=O)Nc2c(C)cc(C)cc2C)c1=O,.,16,.,-4%[46.1 µM],2%[46.1 µM],.
CCOC(=O)CCn1cnc2onc(-c3cc(OC)ccc3Cl)c2c1=O,.,4,.,-9%[46.1 µM],-1%[46.1 µM],.
Cc1onc(-c2ccc(Cl)cc2)c1-c1ccnc(SCC(=O)Nc2cc(Cl)cc(Cl)c2)n1,?,-15,16µM*,?,7.9µM*,?
Cc1ccccc1CN1CCNC1=O,9.3µM*,8,8%,22%,-6%,25%
CC1(C)C[C@@H](O)[C@]2(C)CC[C@]3(C)C(=CCC4[C@@]5(C)CC[C@H](O)[C@](C)(CO)C5CC[C@]43C)[C@@H]2C1 (stereo partly drawn),.,4,24%,.,.,.
Cc1ccc(NC(=O)Nc2nnc(N(C)Cc3ccccc3)s2)cc1,.,10,.,-24%[46.1 µM],?,.
O=C(Nc1ccc(C(=O)N2CCOCC2)cc1)c1cc(-c2cccnc2)nc2ccc(Cl)cc12,?,-69*,7.9µM*,?,-5%[46.1 µM],-5%
COc1ccc(NC(=O)C2Cc3c(-c4ccc5c(c4)OCO5)ccnc3O2)cc1OC (stereo not drawn),.,-90*,.,.,.,.
COc1ccc(-c2nc(-c3ccccc3)c(-c3ccc(O)cc3)[nH]2)cc1,.,47,.,-1%[46.1 µM],-17%[46.1 µM],.
CCN(CC)S(=O)(=O)c1cccc(-c2nnc(SCC(=O)c3cc(C)n(C)c3C)o2)c1,?,?,?,?,?,-19%
COc1ccccc1N1CCN(C(=O)Cc2c(C(=O)O)[nH]c3ccc(Cl)cc23)CC1,10µM*,11,?,-12%,3%,i
SMILES,Pf growth 48h,HCMV inh,HCV inh,Lassa entry inh,Marburg entry inh,Pf growth 96h
Cc1ccc(C2c3[nH]c4ccccc4c3C[C@H]3C(=O)N(c4ccccc4C(=O)N4CCC[C@H]4C(=O)O)C(=O)N23)cc1 (stereo partly drawn),?,74,28%,.,.,10µM*
CCCCCC(=O)NNC1CC(=O)N(c2ccccc2)C1=O (stereo not drawn),-12%,22,11%,12%[46.1 µM],?,60%
COc1ccc(NC(=O)C(=O)NCC(c2cccnc2)N2CCc3ccccc3C2)cc1 (stereo not drawn),.,-10,.,?,.,.
O=C(CSc1ccc(-c2ccccn2)nn1)NCc1ccc(F)cc1,-21%,18,2%,-4%,?,?
O=C(NCC1CCCC(CNC(=O)N2CCc3ccccc32)C1)N1CCc2ccccc21 (stereo not drawn),.,21,?,7%,20%,5.9µM*
O=S(=O)(c1ccc(-c2cnc(C3CC3)o2)cc1)N1CCN(c2ccc(F)cc2)CC1,.,-77*,.,7.9µM*,.,.
O=C(CCNC(=O)c1ccccc1Cl)Nc1nc(-c2ccc(F)cc2)cs1,0%,-80*,-7%,?,-28%,?
COc1ccccc1OC(=O)CCc1nc2ccccc2s1,10µM*,50,?,-2%,22%,-13%
COc1ccc(CNC(=O)Cn2ncc3c([nH]c4ccccc43)c2=O)cc1,.,16,.,-10%[46.1 µM],.,.
COc1ccc(-n2nc(C(=O)N(C)c3cc(C)ccc3C)c3c4ccccc4n(C)c3c2=O)cc1Cl,.,-24,.,1%[46.1 µM],?,.
Nc1cc(=O)[nH]c(=O)n1Cc1ccccc1,19%,3,12%,0%,1%,6%
Cc1c(Cl)cccc1NC(=O)C(C)n1c(=O)cc(C)c2c(C)nn(-c3ccccc3)c21 (stereo not drawn),.,-2,.,-11%[46.1 µM],.,.
O=C(CCc1ccc(Oc2cc([N+](=O)[O-])cc([N+](=O)[O-])c2)cc1)N1CCCCC1,12µM*,-22,?,-28%,-16%,?
COc1ccc(CCNC(=O)Cn2cc(C(F)(F)F)cc(Cl)c2=O)cc1OC,6.6µM*,-30,0%,0%,-4%,?
COc1ccc(N(CC(=O)NC2CCCCC2)C(=O)c2snc(C(N)=O)c2N)cc1,-15%,5,-23%,?,-7%,-36%
Cc1cc(F)ccc1NC(=O)C1CCN(C(=O)c2cnn(-c3ccccc3)c2-n2cccc2)CC1,.,-3,.,-2%[46.1 µM],-9%[46.1 µM],.
COc1ccc(-c2cc(C3CCN(c4ccc(C(C)=O)cc4[N+](=O)[O-])CC3)[nH]n2)cc1,?,-98*,11µM*,?,?,?
CC1=C(C(=O)N2CCOCC2)CC(CC(=O)NCC2CCCCC2)C(=O)N1Cc1ccc(C(C)(C)C)cc1 (stereo not drawn),.,10,.,.,.,.
Cn1c(=O)cc(SCC(=O)NCc2ccc(F)cc2)c2cc(Cl)ccc21,.,-11,.,14%[46.1 µM],10%[46.1 µM],.
C[C@H]1CN([C@@H](C)CO)C(=O)c2cccc(NC(=O)Nc3ccc(F)cc3)c2O[C@@H]1CN(C)Cc1ccc(C(=O)O)cc1,.,-11,-10%,.,.,.
CC1(C)CC(=O)C2=C(C1)NC(=O)NC2c1ccc([N+](=O)[O-])cc1 (stereo not drawn),-3%,-3,13%,13%,8%[46.1 µM],12%
COc1ccc([C@@H](C)NC(=O)c2ccc3oc(C(C)C)nc3c2)cc1,47%,59,?,.,.,0.66µM*
Cc1ccc(NC(=O)c2sc3ncnc(N(C)C4CCCCC4)c3c2C)cc1,.,-13,.,1%[46.1 µM],.,.
COc1ccc(C)cc1NC(=O)c1nnn(Cc2cccc(Br)c2)c1N,.,-35,.,-12%[46.1 µM],?,.
C=CCc1c(C)nc2c(OC)cccc2c1Cl,9%,-83*,?,6%,1%,?
